# Bioassay records: PubChem, National Center for Advancing Translational Sciences (NCATS)
# Tb PYK inh: inhibitors of Trypanosoma brucei pyruvate kinase; Q57TT1; TbPYK enzyme, Kinase-Glo Plus ATP luminescence, 45 min; Potency, µM (highest dose often 76.8 µM), inactives show at the top dose activity, negative = inhibition, hits mostly inhibitors; 410,000 compounds, 0.12% hits; AID 624173; further: potency means the concentration at half of the fitted maximal effect; nearly all actives have a fitted effect of over 50% in size
#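 ADP (130 uM final) triggers the TbPYK reaction after compound addition; incubation is 45 min at room temperature. Kinase-Glo Plus is then added and luminescence imaged. Normalized data are fitted to concentration-effect curves.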
# HCMV inh: inhibitors of human cytomegalovirus | HFF cells, HCMV-luciferase reporter, 72 h; hits give low values | activity change, negative = inhibition, % at 57.5 µM | 410,000 compounds, 4.5% hits; in the data active means activity change below about -60%; inconclusive means no clear call, values can overlap the other calls; inactive means above about -39%
#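 Steps: HFFs plated, 16 h 37C; compounds added; HCMV-luciferase added to MOI 1 PFU/cell; 72 h 37C; OneGlo reagent, 5 min room temperature; luminescence read, normalized to controls.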
# LmPK inhibitor: LmPK (Leishmania mexicana) enzyme inhibition. Q27686. purified LmPK, Kinase-Glo ATP luminescence, 1 h. Potency, µM (highest dose often 57.5 µM), inactives show at the highest dose activity change, negative = inhibition, most hits filed as inhibitors. 290,000 compounds, 0.37% hits. AID 1721; further: potency means the concentration at half of the fitted maximal effect
# Target sequence (Q27686 whole entry, looked up): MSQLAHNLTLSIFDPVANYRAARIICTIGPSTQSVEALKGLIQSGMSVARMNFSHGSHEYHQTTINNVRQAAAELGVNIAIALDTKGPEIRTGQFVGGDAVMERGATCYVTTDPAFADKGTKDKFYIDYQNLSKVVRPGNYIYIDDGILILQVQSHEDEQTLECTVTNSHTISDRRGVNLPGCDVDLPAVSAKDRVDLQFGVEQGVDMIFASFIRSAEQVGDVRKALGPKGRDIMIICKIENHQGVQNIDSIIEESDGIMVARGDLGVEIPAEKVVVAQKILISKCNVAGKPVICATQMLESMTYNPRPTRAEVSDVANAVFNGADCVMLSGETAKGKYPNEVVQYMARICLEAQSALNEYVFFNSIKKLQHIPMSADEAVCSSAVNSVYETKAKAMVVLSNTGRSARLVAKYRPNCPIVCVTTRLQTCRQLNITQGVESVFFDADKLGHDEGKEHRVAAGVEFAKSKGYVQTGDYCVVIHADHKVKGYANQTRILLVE
#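 In 50 mM imidazole pH 7.2 with 7 mM MgCl2, LmPK (0.1 nM) turned over PEP (0.5 mM) and ADP (0.1 mM) for 1 h at room temperature. Luciferase read-out of ATP.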
# VACV mCherry inh: inhibitors of vaccinia virus infection (mCherry reporter signal); Vaccinia virus mCherry reporter infection, fluorescence; Potency, µM (highest dose often 36.5 µM), without a hit: top-dose activity change, negative = inhibition, most hits filed as inhibitors; AID 720579; 310,000 compounds, 0.63% hits; calls by dose curve; tested in A549 cells; further: potency means the concentration at half of the fitted maximal effect; nearly all actives have a fitted effect of over 35% in size
# VACV Venus inh: vaccinia inhibition (Venus reporter); Vaccinia virus Venus reporter expression, fluorescence; Potency, µM (top dose mostly 36.5 µM), for inactives: at the highest dose activity change, negative = inhibition, usual class: inhibitors; 330,000 compounds, 0.46% hits; calls by dose curve; tested in A549 cells; further: potency means the concentration at half of the fitted maximal effect; nearly all actives have a fitted effect of over 30% in size
# The depositor's hits bear a star; i = inactive; u = inconclusive; x = no result given; ! = a repeat was not active; [ ] = dose if it differs, or a comment. Hits are enriched below; roughly 5% of the tested compounds scored in any of these assays. Unless noted, the call rests on the fitted dose curve; in most records, active means well fitted curve in the direction sought with a large enough effect; inconclusive means small, poorly fitted or top-dose-only effect, or another doubt; inactive means no such curve, though single readings can be large; an effect the other way counts as inactive or inconclusive. On the % scale 0 is the no-effect control and ±100 the full control effect.
SMILES,Tb PYK inh,HCMV inh,LmPK inhibitor,VACV mCherry inh,VACV Venus inh
CCN(CC)CCCC(C)NC(=O)c1c(NC(=O)c2ccccc2)sc2c1CCCC2 (stereo unspecified),-1%,-27,5%,x,x
Cc1cc(C)cc(N(C(=O)c2csnn2)C(C(=O)NC2CCCCC2)c2ccncc2)c1 (stereo unspecified),-7%,-35,-6%,-15%,-8%
O=C(OC1CCCCC1)c1ccc(NC(=O)C2CCCCC2)cc1,7%,-12,7%,x,u
Cc1cc(C)n(-c2ccc(C(=O)NCCCN3CCOCC3)cc2)n1,-1%,-36,4%,i,3%
CCOc1ccc(NC(=O)c2ccc(CNc3c(N4CCCC4)c(=O)c3=O)cc2)cc1,1%,-18,2%,x,x
COc1ccc(-c2coc3c(C(=O)NCc4ccc(F)c(F)c4)cccc23)c(C)c1,-3%,u,x,15%,-12%
O=C(Nc1ccc(N2CCN(C(=O)c3ccccc3F)CC2)cc1)c1cncc(Br)c1,-6%,-90*,-5%,-12%,-25%
COc1ccc(N(CC(=O)N/N=C/c2ccccc2F)S(=O)(=O)c2ccccc2)cc1,0%,-77*,5%,-18%,-15%
COC(=O)C(CC(=O)c1ccc(Cl)cc1)c1ccccc1 (stereo unspecified),-3%,-101*,x,-23%,-16%
FC(F)(F)c1cnc(N2CCN(C(=S)NCc3ccccc3)CC2)c(Cl)c1,5%,-24,6%,-12%,-1%
Cc1cc(C)nc(SCC(=O)Nc2ccc(Br)cn2)n1,-7%,-9,4%,x,-7%
O=C(Nc1ccccc1C(=O)N1CCCCCC1)c1ccc(F)cc1,0%,-102*,3%,x,x
CCc1ccc(CNc2ccc3c(c2)ncn3C(C)(C)C)cc1,-12%,-64*!,-7%,-19%,-18%
CC(C)(C)C1CCC(OC(=O)C[N+]2(C)CCCCC2)CC1 (stereo unspecified),-10%,-62*,8%,i,-5%
N=c1c2c(n(Cc3ccc(Cl)cc3Cl)c3c1CCC3)CCCC2,-7%,x,-1%,x,u
O=C(Nc1cccc(C(F)(F)F)c1)C1CCCN1S(=O)(=O)c1cccc2cccnc12 (stereo unspecified),-4%,-93*,4%,x,x
COc1cc2nc(N3CCN(c4cc(C)ccc4C)CC3)nc(N)c2cc1OC,-11%,-98*,0%,u,10µM*
OCC1(CCOc2ccccc2)CCN(CCCn2cccn2)CC1,-4%,6,5%,7%,3%
Cc1ccc(Cl)cc1NS(=O)(=O)Cc1ccccc1,-1%,-29,-1%,i,-19%
O=S(=O)(Cc1ccccc1)Oc1ccccc1,6%,-63*,-5%,i,-10%
CCCc1c(C)nc2ccccc2c1SCCC#N,-8%,-85*,-18%,-11%,-30%
CN(C)CCNC(=O)c1cccc2[nH]c(-c3ccncc3)nc12,-3%,-100*,x,i,-22%
Cn1c(-c2cccc(Br)c2)n[nH]c1=O,0%,-72*,-1%,-20%,-18%
Cc1ccccc1-c1nc2ccccc2c(=O)n1/N=C/c1ccc([N+](=O)[O-])cc1,-3%,0,x,-12%,-13%
COC(=O)[C@@]12CCCN1[C@H](c1ccc(-c3cccc(Cl)c3)c(OC)c1)[C@H]1C(=O)N(C)C(=O)[C@H]12,4%,23,x,i,-13%
SMILES,Tb PYK inh,HCMV inh,LmPK inhibitor,VACV mCherry inh,VACV Venus inh
COc1cccc(N/C(SCc2ccccc2C)=C(/C#N)C(=O)NCc2cccs2)c1,7%,-80*,2%,-17%,-15%
COc1ccccc1NC(=O)COn1nnc2ccc(S(=O)(=O)N3CCOCC3)cc21,-5%,-63*,1%,-24%,-21%
CCCn1nc(C(=O)OCC(=O)c2c(N)n(C)c(=O)n(C)c2=O)c2ccccc2c1=O,-4%,-11,-4%,-11%,-9%
CN(C)C(=O)N1CCN(S(=O)(=O)c2ccc3ccccc3c2)CC1,0%,12,-9%,-10%,-13%
COCc1cc(Sc2cccc(Cl)c2Cl)nc(-c2ccccc2)n1,-1%,-33,1%,x,-14%
CCOC(=O)CSC1=NC(=O)/C(=C\c2ccc(Cl)cc2)S1,-1%,-94*,-10%,x,x
N#Cc1cc(-c2ccccc2)cn(Cc2c(Cl)cccc2Cl)c1=O,-2%,u,5%,x,x
